Experimental findings from PubChem BioAssay are described below.

A short description of the experiment: EMT-state selective cytotoxicity in co-culture – imaging, PC-3E GFP, TEM4-18 mCherry, primary screen (AID 1345086).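 For all read-outs here: cells exposed to compound for 72 h before imaging.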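 For red/green cell ratio (normalised): normalised mesenchymal count divided by normalised epithelial count so high means epithelial killing.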 The following applies: PC-3E GFP / TEM4-18 mCherry co-culture, imaging cell counts, at 1 µM; for red/green cell ratio (normalised): actives lie on both sides, counts scaled to control wells, 1 = unselective.
Where [1] appears, read: measured here: epithelial PC-3E GFP cell survival.
The mark [2] stands for this setting: measured here: mesenchymal TEM4-18 mCherry cell survival.

Several values for one entry are separate records, joined by “and”; a condition that tells them apart may be missing. Equal values may be shown once. Activity calls are given as the source filed them.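 Rule for the calls: active = compounds killing one labelled cell type while sparing the other, by normalised counts and ratio limits, not self-fluorescent; inactive = the rest.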

As for `O=C1NCC[C@@H]1Oc1ccc(Oc2cnc3ccc(Cl)cc3n2)cc1`, the red/green cell ratio (normalised) was 0.74 (inactive). Also, the normalised cell number under setting [1] came to 1.03. The compound also showed a normalised cell number under setting [2] of 0.76.
In the same order, the values of `C/C=C/[C@@H]1C=C[C@@H]2C[C@H](C)CC[C@H]2[C@]1(C)/C(O)=C1\C(=O)[C@H](CO)N(C)C1=O` are 1.03 (inactive), 0.99 and 1.01.
For `O=C(O)c1cc(O)c2c(c1)[C@@H]([C@@H]1c3cc(C(=O)O)cc(O)c3C(=O)c3c(O[C@H]4O[C@H](CO)[C@@H](O)[C@H](O)[C@H]4O)cccc31)c1cccc(O[C@H]3O[C@H](CO)[C@@H](O)[C@H](O)[C@H]3O)c1C2=O` the same measures were 0.83 (inactive), 1.02 and 0.84.
In the same order, the values of `O=C(NCC1O[C@@H](OC2C(NC(=O)OCc3ccccc3)C[C@@H](NC(=O)OCc3ccccc3)[C@H](OC3OC(COS(=O)(=O)O)[C@@H](OS(=O)(=O)O)[C@H](NC(=O)OCc4ccccc4)[C@H]3OS(=O)(=O)O)[C@H]2OS(=O)(=O)O)[C@H](OS(=O)(=O)O)[C@@H](OS(=O)(=O)O)C1OS(=O)(=O)O)OCc1ccccc1` (stereo not given in full) are 1.03 (inactive), 0.88 and 0.91.
In the case of `NC(=O)c1cc(F)c(F)cc1NC1CC1`, the red/green cell ratio (normalised) is 1.15 (inactive). Under setting [1], this compound showed a normalised cell number of 1.02. For the same compound, under setting [2], the normalised cell number was found to be 1.16.
For `COC(=O)C1O[C@H](OCc2ccccc2)[C@@H](OC(C)=O)[C@@H](OC(C)=O)C1OC(C)=O` (stereo not given in full) the same measures were 0.86 (inactive), 1.31 and 1.13.
On to `OCC1O[C@H](O[C@H]2OC(CO)[C@@H](O)[C@@H](O)C2O)C(O)[C@H](O)[C@@H]1O` (stereo not given in full), for which the red/green cell ratio (normalised) is 1.12 (inactive). Further, under setting [1], the normalised cell number stood at 1.01. The normalised cell number under setting [2] turned out to be 1.13.
For `COC(=O)CCC(C)C1CCC2C3CC[C@@H]4C[C@H](O)CC[C@]4(C)C3C[C@H](O)[C@]12C` (stereo not given in full) the same measures were 0.9 (inactive), 1.05 and 0.94.
In the case of `COc1cc(/C=C/C(=O)O)cc(OC)c1`, the red/green cell ratio (normalised) is 1.01 (inactive). Under setting [1], the normalised cell number worked out at 0.91. The normalised cell number under setting [2] turned out to be 0.93.
As for `CC(=O)O[C@H]1C[C@@H](OC(C)=O)C(C)(C)C2C[C@@H](OC(C)=O)[C@]3(C)C(CC[C@@]4(C)[C@H](c5ccoc5)OC(=O)[C@H]5O[C@]543)[C@]21C` (stereo not given in full), the red/green cell ratio (normalised) was 1.1 (inactive). This compound registered a normalised cell number under setting [1] of 0.93. This compound came in with a normalised cell number under setting [2] of 1.02.
`CC(CCC(=O)O)[C@H]1CCC2C3CC[C@@H]4CCCC[C@]4(C)C3CC[C@@]21C` (stereo not given in full): the red/green cell ratio (normalised) is 0.93 (inactive). Under setting [1], the normalised cell number worked out at 1.12. Under setting [2], this compound yielded a normalised cell number of 1.04.
For `OC[C@H]1O[C@H](OCCCc2ccc(O)cc2)[C@H](O)[C@@H](O)[C@@H]1O` the same measures were 1.19 (inactive), 0.9 and 1.07.
For `CC(C)CCCC(C)C1CCC2C3CC[C@H]4CC(=O)CC[C@]4(C)C3CC[C@]12C` (stereo not given in full) the same measures were 0.94 (inactive), 1.04 and 0.97.
In the same order, the values of `O=C(O)c1ccc(-c2ccccc2)cc1` are 0.96 (inactive), 1.01 and 0.97.
In the case of `CC(C)(c1ccc(O)cc1)c1ccc(O)cc1`, the red/green cell ratio (normalised) was 0.93 (inactive). Under setting [1], the normalised cell number came to 1.17. The same compound gave a normalised cell number under setting [2] of 1.09.
As to `C[C@H]1[C@H](C)CC[C@]2(C(=O)O)CC[C@]3(C)C(=CCC4[C@@]5(C)C[C@@H](O)[C@H](O)[C@@](C)(CO)C5[C@H](O)C[C@]43C)[C@H]12` (stereo not given in full), the red/green cell ratio (normalised) is 1.27 (inactive). The compound further showed a normalised cell number under setting [1] of 0.92. Besides, the normalised cell number under setting [2] is 1.17.
In the same order, the values of `O=C1OCC[C@@H]1Oc1ccc(Oc2cnc3ccc(Cl)cc3n2)cc1` are 0.83 (inactive), 1.22 and 1.01.
For the compound `C[C@@H]1CC[C@H]2[C@@H](C)C(O)O[C@@H]3O[C@]4(C)CC[C@@H]1[C@]32OO4` (stereo not given in full), the red/green cell ratio (normalised) was 0.74 (inactive). In addition, under setting [1], the normalised cell number is 1.16. The same compound yielded a normalised cell number under setting [2] of 0.85.
For `COC(=O)C[C@@H]1C2(C)C(=O)C3CC4(OC3(O)C1(C)C)C1=CC(=O)O[C@@H](c3ccoc3)[C@]1(C)CCC42` (stereo not given in full) the same measures were 1.06 (inactive), 0.91 and 0.96.
For `CC(=O)OCC1=C[C@]2(O)CC3=C(CC24O[C@@H]4C1=O)[C@@]1(C)CCCC(C)(C)[C@@H]1CC3` (stereo not given in full) the same measures were 1.02 (inactive), 0.93 and 0.94.
For `OCC(O)C(O)C(O)C(O)C(O)CO` (stereo not given) the same measures were 0.95 (inactive), 0.96 and 0.91.
Take `COc1c(F)c(F)cc(C(=O)O)c1F`: the red/green cell ratio (normalised) is 1.1 (inactive) and 1.01 (inactive). The normalised cell number under setting [1] was 0.89 and 0.98. Also, the normalised cell number under setting [2] is 0.98 and 0.99.
Consider `O=C1C=CC2=C3c4cc(O)c(O)cc4C[C@@]3(O)COC2=C1`, for which the red/green cell ratio (normalised) is 1.29 (inactive). Also, the normalised cell number under setting [1] is 1.07. Under setting [2], this compound displayed a normalised cell number of 1.38.
For `C/C=C/c1cc2c(c(=O)o1)C(=O)[C@@H](O)[C@H](C)O2` the same measures were 1.02 (inactive), 0.9 and 0.92.
In the same order, the values of `O=C1CCC[C@@H](N2C(=S)OC[C@H]2c2ccccc2)C1` are 0.91 (inactive), 1.1 and 1.01.
In the same order, the values of `CC(=O)OC[C@@]1(O)C[C@@]23CCC4c5ccoc5CC[C@]4(C)C2CC[C@@H]1C3` (stereo not given in full) are 0.98 (inactive), 0.89 and 0.88.
As to `Cc1ccc(S[C@H]2OC(CO)C(O)[C@@H]3OC(=O)N[C@H]23)cc1` (stereo not given in full), the red/green cell ratio (normalised) was 0.98 (inactive). The same compound registered a normalised cell number under setting [1] of 1.01. Moreover, the normalised cell number under setting [2] worked out at 0.99.
For `CCC[C@H]1Cc2cc3c(-c4c(O)cc(O)c5c(O)c6c(cc45)C[C@H](CCC)OC6=O)c(O)cc(O)c3c(O)c2C(=O)O1`, the red/green cell ratio (normalised) is 0.9 (inactive). The same compound displayed a normalised cell number under setting [1] of 0.85. Also, the normalised cell number under setting [2] turned out to be 0.77.
In the same order, the values of `CC1(C)S[C@@H]2[C@H](NC(=O)C(N)c3ccc(O)cc3)C(=O)N2[C@H]1C(=O)O` (stereo not given in full) are 0.84 (inactive), 1.22 and 1.02.
For `O=c1cc(-c2ccccc2)oc2cc(O)ccc12` the same measures were 0.8 (inactive), 1.2 and 0.97.
